Screens: PubChem BioAssay, several laboratories
Compounds with a hit are over-represented: about 1.2% of the library has one in this group of screens.
p97 ATPase inh = inhibitors of human p97 ATPase; P55072; recombinant p97 ATPase, Kinase-Glo ATP luminescence, 3 h; inhibition, % at 8 µM; 220,000 compounds, 0.42% hits; AID 1481; in the data active = inhibition above about 15%;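 also: 0% = DMSO vehicle and 100% = wells lacking enzyme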
FAS TE block = inhibitors of human fatty acid synthase thioesterase domain; recombinant FAS-TE, OMFH fluorogenic substrate, fluorescence endpoint; inhibition, % at 15 µM; 360,000 compounds, 0.67% hits;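 active = compounds whose normalised, plate-corrected inhibition of enzyme fluorescence in the single-dose primary screen is 50% or more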;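 also: 0% = DMSO with enzyme and 100% = substrate without enzyme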
DTT redox prof = compounds producing H2O2 with reducing agent – biochemical, NIH compound library profiling, artefact control for MLSCN library redox annotation, primary screen; DTT-dependent redox cycling H2O2, phenol red/HRP absorbance; 100% = 100 µM peroxide control, 0% = buffer; activation, % at 10 µM; 200,000 compounds, 0.03% hits;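 active = activation of at least 50% relative to the plate's high and low controls in the primary single-dose screen; inactive = activation below 50%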;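 also: compound incubated with DTT at 0.8 mM final as the reducing agent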
PKD1 kinase inh = PKD1 (human) kinase inhibition; Q15139; PKD1 kinase fluorescence polarization assay; inhibition, % (test concentration not listed); 200,000 compounds, 0.056% hits; in the data active = inhibition above about 50%
Furin inhibitor = inhibitors of human furin. P09958. purified furin, fluorogenic substrate cleavage. inhibition, % at 20 µM or 30 µM. 220,000 compounds, 0.061% hits; in the data active = inhibition above about 25%
SUMO HTRF inh = SUMOylation inhibition | P63279 | HTRF SUMOylation assay, SAE1/SAE2 + UBC9, in vitro | inhibition, % at 35 µM | 290,000 compounds, 0.36% hits | AID 2006; in the data active = inhibition above about 50%, passing the limit was not always enough
Target sequence (P63279 whole entry, looked up): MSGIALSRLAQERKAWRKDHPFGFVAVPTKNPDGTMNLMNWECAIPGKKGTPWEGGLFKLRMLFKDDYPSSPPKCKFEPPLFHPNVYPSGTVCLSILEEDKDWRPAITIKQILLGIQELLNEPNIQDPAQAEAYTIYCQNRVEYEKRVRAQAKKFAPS
FAS-TE conf = confirmation of human fatty acid synthase thioesterase inhibitors; shares compounds with FAS TE block; recombinant FAS-TE, OMFH fluorogenic substrate, fluorescence; inhibition, % at 15 µM; 2,300 compounds, 45% hits; AID 624325;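 active = compounds inhibiting the enzyme by at least 50% at 15 µM in any one of the replicates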;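 also: 0% = enzyme with DMSO only and 100% = wells lacking enzyme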
* marks the source's active call; other numbers are inactive results.

`CC(=O)Nc1ccc(S(=O)(=O)N2CC3(C)CC2CC(C)(C)C3)cc1` (configuration not stated) gave p97 ATPase inh -1, FAS TE block 0, DTT redox prof 0, PKD1 kinase inh -8, Furin inhibitor -22 and SUMO HTRF inh 5.
Screening CN1CCN(c2ccc(C(F)(F)F)cc2NC(=O)c2ccco2)CC1 returned FAS TE block 0 and SUMO HTRF inh 15.
CCN1C(=O)[C@@H]2[C@@H](c3ccc(-c4ccc(OC)cc4)c(OC)c3)N3CCCC[C@@]3(C(=O)OC)[C@@H]2C1=O was read as FAS TE block 51* and FAS-TE conf -4.
Screening Cc1cc([N+](=O)[O-])nn1CC(=O)N/N=C/c1ccc(O)cc1O returned p97 ATPase inh 1, FAS TE block -1, Furin inhibitor -16 and SUMO HTRF inh 15.
Screening O=[N+]([O-])c1cccc(NC(=S)N2CCc3ccccc3C2)c1 returned p97 ATPase inh 2, FAS TE block 51*, DTT redox prof 0, PKD1 kinase inh -3, Furin inhibitor -23, SUMO HTRF inh -7 and FAS-TE conf 23*.
Screening CC(C)c1ccc(S(=O)(=O)c2nnn3c2nc(NCC2CCCO2)c2ccccc23)cc1 (configuration not stated) returned FAS TE block 74*, SUMO HTRF inh 9 and FAS-TE conf 80*.
CC(C)(C)OC(=O)NCCc1onc(-c2ccccc2F)c1C(=O)O was read as FAS TE block -8.
For Fc1c(F)c(C(F)(F)F)c(F)c(F)c1N/N=C\c1cccs1 the results were p97 ATPase inh -6, FAS TE block 63*, DTT redox prof 0, PKD1 kinase inh 2, Furin inhibitor -8, SUMO HTRF inh -8 and FAS-TE conf 51*.
O=C(C[n+]1ccn(-c2ccccc2)c1)c1ccc([N+](=O)[O-])cc1 was read as FAS TE block -4 and SUMO HTRF inh 1.
O=C(Cn1ncc2c(=O)oc3ccccc3c21)NC1CC1 was read as p97 ATPase inh 3, FAS TE block -12, DTT redox prof 2, PKD1 kinase inh 5, Furin inhibitor -26 and SUMO HTRF inh 20.
Cc1[nH]c2ccccc2c1C(=O)C(=O)N1CCN(c2cccc(Cl)c2)CC1 was read as FAS TE block 13 and SUMO HTRF inh -17.
For CC(NC(=O)COC(=O)c1cc([N+](=O)[O-])ccc1N1CCOCC1)c1ccccc1 (configuration not stated) the results were FAS TE block 73*, SUMO HTRF inh 5 and FAS-TE conf 85*.
For O=C(O)c1ccc(-c2nc(-c3ccc(Cl)c(Cl)c3)cs2)cc1 the results were p97 ATPase inh -1, FAS TE block 37, DTT redox prof 0, PKD1 kinase inh -1, Furin inhibitor -31 and SUMO HTRF inh 6.
Screening Cc1cccc(C2=NN(c3ccccc3)[C@@H](C(=O)N3CCOC3=O)[C@@H]2c2ccc([N+](=O)[O-])cc2)c1 returned FAS TE block 92* and FAS-TE conf 17.
CCN1C(=O)[C@H]2[C@@H](c3ccc(-c4cccc(Cl)c4)c(OC)c3)N[C@@](Cc3ccccc3)(C(=O)OC)[C@H]2C1=O was read as FAS TE block 47.
Screening O=C(Nc1cc(S(=O)(=O)N2CCOCC2)ccc1O)c1ccc2c(c1)S(=O)(=O)c1ccccc1C2=O returned p97 ATPase inh 5, FAS TE block 57*, DTT redox prof -2, PKD1 kinase inh -3, Furin inhibitor -32, SUMO HTRF inh 14 and FAS-TE conf 31.
Screening CN(C)C(=O)c1cccc(-c2cnc3cccnn23)c1 returned FAS TE block -8.
Screening CC[C@]12c3[nH]c4ccc(OC)cc4c3CCN1C(=O)C(CC(=O)NCC13CC4CC(CC(C4)C1)C3)C[C@@H]2C(=O)N1CCN(C(=O)c2ccco2)CC1 (some centres not stated) returned FAS TE block 8.
O=c1c2ccccc2oc2cc(C#CC3(O)CCCCC3)ccc12 was read as FAS TE block 55* and FAS-TE conf 36.
CCCCc1cc(=O)oc2cc(OCC(=O)NCCN3CCOCC3)ccc12 was read as FAS TE block -4 and SUMO HTRF inh 6.
Screening COC(=O)[C@]12CCCCC=C1N(CCC1=CCCCC1)C(=O)[C@H](CC(=O)NCc1cccc(C(F)(F)F)c1)C2 returned FAS TE block 16.
Cc1csc(N(C(=O)c2ccc(S(=O)(=O)N(C)C)cc2)c2ccccc2)n1 was read as p97 ATPase inh -4, FAS TE block -4, DTT redox prof -1, PKD1 kinase inh 7, Furin inhibitor -3 and SUMO HTRF inh 6.
`O=[N+]([O-])c1ccc(Cl)c(/C=N/Nc2nc(N3CCOCC3)nc(N3CCOCC3)n2)c1` gave p97 ATPase inh 3, FAS TE block 51*, DTT redox prof 0, PKD1 kinase inh -6, Furin inhibitor 1, SUMO HTRF inh 20 and FAS-TE conf 5.
Screening CN(C)C=Nc1ccc(Cl)c(Cl)c1 returned p97 ATPase inh 1, FAS TE block -3, Furin inhibitor -21 and SUMO HTRF inh 43.
`O=C1OCCN1C(=O)[C@H]1[C@H](c2ccc(Cl)cc2)C(c2ccccc2)=NN1c1ccc(Br)cc1` gave FAS TE block 81* and FAS-TE conf 39.
For CCOC1CCCc2oc(-c3ccc(OC)cc3)c(C#CCCO)c21 (configuration not stated) the results were FAS TE block 1.
For O=C(CCC(=O)Nc1ccc(Br)cc1)N/N=C/c1cc([N+](=O)[O-])ccc1O the results were p97 ATPase inh 2, FAS TE block 56*, DTT redox prof -1, PKD1 kinase inh 7, Furin inhibitor -14, SUMO HTRF inh -52 and FAS-TE conf 64*.
`COc1ccccc1CNc1ccc(Br)cn1` gave FAS TE block 7 and SUMO HTRF inh -4.
For CCN(CC)C(=O)CSc1nc2ccccc2c(=O)n1-c1cccc(OC)c1 the results were p97 ATPase inh -1, FAS TE block -2, DTT redox prof 0, PKD1 kinase inh -6, Furin inhibitor -18 and SUMO HTRF inh 20.
Cc1ccc(S(=O)(=O)c2ccc([N+](=O)[O-])o2)cc1 was read as FAS TE block 37.
`CCOC(=O)c1cc(CC)sc1NC(=O)c1cc([N+](=O)[O-])ccc1N1CCOCC1` gave p97 ATPase inh 7, FAS TE block 61*, DTT redox prof 0, PKD1 kinase inh 1, Furin inhibitor -20, SUMO HTRF inh 2 and FAS-TE conf 21.
`COc1ccc(Cc2nc3c4c(ncn3n2)Oc2ccc3ccccc3c2C4c2ccc(OC)c(OC)c2)cc1` (configuration not stated) gave p97 ATPase inh -1, FAS TE block 59*, DTT redox prof 1, PKD1 kinase inh 0, Furin inhibitor -25, SUMO HTRF inh -13 and FAS-TE conf 19.
